# Only some compounds are listed: those with a hit (about 0.5% of all), similar ones and a draw of the others.
# E coli growth-1 = inhibitors of Escherichia coli growth | OD600, 23 h; stronger effect = lower value | hit rate 0.21% among 330,000 | AID 1053175 | OD600 absorbance (concentration not given with the values);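 active means OD600 absorbance below the run mean of sample wells minus 3.6 SD, in any replicate, cut at about 0.56 in these data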
# E coli growth-2 = counter-screen for AddAB inhibitors: E. coli growth inhibition. E. coli V3065 growth, OD600 absorbance, 18 h. inhibition, % at 11.9 µM. AID 449728. hit rate 0.27% among 330,000;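 active means inhibition above the campaign's mean inhibition across all tested compounds plus 3 SD, cut at about 9.9% in these data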;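 further: uninfected addAB+ strain grown without phage in ampicillin broth; 0% = DMSO wells and 100% = ciprofloxacin 0.95 µg/ml wells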
# Tat transport = blocks Tat-dependent protein export in E. coli. E. coli MC4100 TorA-mCherry Tat export, fluorescence. inhibition, % at 10 µM. hit rate 0.036% among 340,000. AID 488895;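 active means mean replicate inhibition at least 50% and at least half of replicates individually reaching 50%; inconclusive means only one of the two criteria met; inactive means neither criterion met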;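 further: exported cargo escapes ClpAP degradation while cytoplasmic cargo is degraded and loses fluorescence; 0% = median of neutral control wells and 100% = median of NaSCN control wells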
# AddAB inh = less growth of phage-infected E. coli with AddAB; E. coli expressing H. pylori AddAB, absorbance growth; inhibition, % at 11.9 µM; hit rate 0.29% among 330,000; AID 435030; in the data active means inhibition above about 12%;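 further: 0% = vehicle wells of infected cells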
# phage Ecoli inh = E. coli growth loss with phage present; growth absorbance; inhibition, % at 11.9 µM; hit rate 0.26% among 360,000; AID 651602; in the data active means inhibition above about 11%
# RecBCD conf = growth loss of phage-infected V66 E. coli, RecBCD confirmation screen. shares compounds with phage Ecoli inh. E. coli V66 + T4 2- phage, growth OD. inhibition, % at 11.9 µM. hit rate 45% among 890. AID 651982;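 active means mean inhibition over triplicates exceeding the hit threshold derived in the original primary screen, cut at about 11% in these data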
# Ecoli viability = bacterial viability inhibition counter-screen for RecBCD; inhibition, % at 11.9 µM; AID 651983; shares compounds with phage Ecoli inh; E. coli viability, absorbance (OD) growth; hit rate 29% among 890; in the data active means inhibition above about 20%;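 further: E. coli strain V66 grown with compound alone and no phage infection; 0% = bacteria with DMSO vehicle only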
# AddAB phage OD = growth loss of phage-infected AddAB E. coli, RecBCD counter-screen | inhibition, % at 11.9 µM | shares compounds with phage Ecoli inh | E. coli expressing H. pylori AddAB + T4 phage, OD growth; gene 2 mutant T4, recBCD-deleted host | hit rate 45% among 890;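 active means mean inhibition above the solvent-only control wells' mean plus 3 SD, cut at about 22% in these data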;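 further: higher means less bacterial growth from phage killing when AddAB is blocked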
# Starred values were filed as active, the others as inactive; ? = inconclusive; . = no result given.
SMILES,E coli growth-1,E coli growth-2,Tat transport,AddAB inh,phage Ecoli inh,RecBCD conf,Ecoli viability,AddAB phage OD
O=C(C1CC=CC2CCN(Cc3ccccc3)C(=O)C21)N1CCN(c2ccccc2)CC1 (configuration not stated),0.67,.,.,.,.,.,.,.
CCn1c(=O)c(C(=O)NCCc2ccc(OC)c(OC)c2)c(O)c2ccccc21,0.657,9.9*,3.4,3.7,11.1*,4.7,6.5,11.4
O=Cc1cc(N=Nc2ccccc2Cl)ccc1O,0.683,7.2,0.2,7.3,12.5*,4.8,6.6,0.9
O=C(c1ccc(-c2ccccc2)c(F)c1)C1CCCN(CCCn2cccn2)C1 (configuration not stated),0.696,1.0,-3.6,3.4,99.5*,1.1,1.9,0.7
COc1ccccc1OCc1ccc(C(=O)NN=Cc2ccco2)cc1,0.602,.,.,.,.,.,.,.
C=CCN1c2ccccc2[C@]23CC(C(=O)OC)N(C(C)=O)C2=NC(C(=O)OC)=C(C(=O)OC)C13 (some centres not stated),0.697,.,.,.,.,.,.,.
O=S1(=O)C2CC3C=C[C@@]2(CN1Cc1cccc(F)c1)O3 (some centres not stated),0.708,.,.,.,.,.,.,.
Cc1ccc2nc(Nc3ccccc3)c(C=NO)c(=O)n2c1,0.693,.,.,.,.,.,.,.
CCN1C(=O)C2C(c3ccc(-c4cccc(Cl)c4)cc3)N3CCC[C@@]3(C(=O)OC)C2C1=O (some centres not stated),0.702,.,.,.,.,.,.,.
CC(=O)ON=Cc1c(N2CCOCC2)n(C)c2ccccc12,0.578,.,.,.,.,.,.,.
CN(Cc1ccccc1C#N)S(=O)(=O)c1cccs1,0.7,2.5,7.2,3.5,4.7,.,.,.
Oc1cccc2cc(Nc3ccccc3)cnc12,.,.,.,.,22.7*,16.0*,19.2,25.1*
CCN1/C(=C/c2ccc3cc(C)ccc3[n+]2CC)Sc2cc(C)c(C)cc21,0.25*,.,-8.3,.,12.0*,9.7,9.1,26.7*
CC(=O)c1ccc(NC(=O)c2ccc([N+](=O)[O-])o2)cc1,0.474*,.,1.0,.,16.8*,11.3*,13.7,65.7*
CCN(CC)c1ccc2cc(-c3nc4ccccc4n3C)c(=O)oc2c1,0.674,-0.2,11.7,0.1,98.5*,80.4*,71.3*,92.5*
CCCC(=O)NC(c1cccc([N+](=O)[O-])c1)c1ccc2cccnc2c1O (configuration not stated),.,.,.,.,22.8*,16.4*,20.4*,25.6*
COc1ccc(-[n+]2c(C)cc(/C=C3\Sc4ccccc4N3C)cc2C)cc1,0.353*,25.6*,67.4*,26.6*,22.4*,20.2*,17.2,47.5*
Cc1ccc(N2C(=O)Cc3ccccc3C2=O)cc1,0.629,1.8,3.0,3.9,-0.1,.,.,.
Cc1nc2ccccc2c(=O)n1N=C/C=C/c1ccccc1,0.661,.,.,.,.,.,.,.
COc1ccc(Cn2c(O)c(/C=N/NC(=O)c3cccnc3)c3ccccc3c2=O)cc1,0.664,.,3.9,.,15.4*,8.1,10.3,13.6
COc1cccc(C=c2sc(=C(C#N)C(=O)N3CCOCC3)n(-c3ccccc3)c2=O)c1,0.668,.,.,.,.,.,.,.
FC(F)(F)c1ccc(NC(=S)NCc2ccccc2)cc1,0.531,9.5,-7.4,10.4,11.3*,6.2,6.8,7.6
Oc1cc(-c2ccncc2)cc2cccnc12,0.676,-0.3,-1.4,1.9,2.7,.,.,.
NS(=O)(=O)c1ccc(CCNC(=O)CC(NC(=O)c2ccccc2Cl)c2ccccc2)cc1 (configuration not stated),0.667,-2.0,2.0,-2.2,15.2*,-0.6,-0.1,4.8
O=C(Nc1ccc(Cl)cn1)c1ccc([N+](=O)[O-])o1,0.496,.,-28.2,.,18.1*,7.0,8.0,96.3*
SMILES,E coli growth-1,E coli growth-2,Tat transport,AddAB inh,phage Ecoli inh,RecBCD conf,Ecoli viability,AddAB phage OD
CCOC(=O)c1ccc(NC(=O)CSc2nc3ncccc3[nH]2)cc1,0.561,7.8,-6.0,10.7,10.9*,3.8,5.6,9.8
CCc1ccc(NC(=O)NNC(=O)c2ccc3ccccc3c2O)cc1,0.702,.,-7.2,.,13.1*,9.0,9.8,8.5
C#CCOCCOCCOCCNc1nc(N2CCN(C(=O)C(CCCCN)n3cc(CCC(=O)O)nn3)CC2)nc(N2CCN(C(=O)C(C(C)CC)n3cc(CCCCN)nn3)CC2)n1 (configuration not stated),0.642,.,.,.,.,.,.,.
CC1CN(C(C)CO)C(=O)Cc2cc(NS(=O)(=O)c3ccccc3)ccc2OC1CN(C)Cc1ccc(-c2ccccc2)cc1 (configuration not stated),0.734,.,.,.,.,.,.,.
COc1ccc(Cc2noc(CN(C)CC3(N4CCOCC4)CCCCC3)n2)cc1OC,0.684,5.1,2.2,2.5,94.1*,0.1,-0.5,2.4
CC(=NNC(=O)c1cnccn1)c1cccs1,0.694,.,.,.,.,.,.,.

# Source: PubChem (several laboratories)
